Experimental findings from PubChem BioAssay are described below.

The nature of assay [1]: antimalarial activity against Dd2 strain (AID 2302;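 active means growth inhibition above 50% at the single 2 µM test dose, taken to imply half-maximal potency below 2 µM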;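 further: 0% = DMSO untreated growth and 100% = chloroquine plus artemisinin killed control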). As to conditions: P. falciparum Dd2 in RBCs, LDH growth readout, 72 h; at 2 µM; hits give high values.
The nature of assay [2]: human hepatoma cell viability loss – ATP luminescence, cytotoxicity control for P. falciparum antimalarial project, primary screen (AID 2303;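 active means inhibition above 50%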;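 further: 0% = DMSO wells and 100% = digitonin-killed cells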). As to conditions: HepG2 viability, 24-48 h, at 10 µM, hits give high values.
Assay [3] deals with L-lactate dehydrogenase (Plasmodium falciparum (isolate CDC / Honduras)) (UniProt Q27743). The assay is described as follows: PfLDH activity inhibition – cell lysate, 3D7 strain, counter-screen for P. falciparum growth inhibition project (AID 2304).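 Further: 0% = vehicle and 100% = reference inhibitor.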 The settings on record: P. falciparum 3D7 crude extract, LDH APAD/NBT absorbance; at 2 µM; hits give high values.
Assay [4] can be described thus: inhibition of 3D7 malaria parasite growth – strain 3D7 (AID 2306).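 Further: 0% = DMSO wells and 100% = chloroquine plus artemisinin control wells.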 As to conditions: P. falciparum 3D7 erythrocytic growth, LDH absorbance, 72 h; at 2 µM; hits give high values.
For assay [5], the target named is Calcium-dependent protein kinase 1 (Plasmodium falciparum (isolate 3D7)) (UniProt P62344). Description: PfCDPK1 kinase inhibitors, biochemical, TCAMS library (AID 1159585; cut-off not given, nearly all actives have IC50 up to about 0.98 µM;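 further: inhibitors leave more ATP so luminescence rises with inhibition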). As to conditions: recombinant PfCDPK1, Kinase-Glo ATP depletion luminescence.
The target of assay [6] is Plasmodium falciparum protein kinase 6 (PK6, PF3D7_1337100) (UniProt Q8IDW1). The assay is described as follows: PfPK6 kinase inhibitors, biochemical, TCAMS library (AID 1159586). As to conditions: recombinant PfPK6, Kinase-Glo ATP depletion luminescence.
The target in assay [7] is Protein kinase 7 (PK7), Plasmodium falciparum 3D7 (PF3D7_0213400) (UniProt Q7YTF7). Description: inhibition of Plasmodium PK7 catalytic activity – biochemical, TCAMS antimalarial set, Kinase-Glo luminescence (AID 1159587). The settings on record: recombinant PfPK7, Kinase-Glo ATP depletion luminescence.
Assay [8] deals with Calcium-dependent protein kinase 4 (Plasmodium falciparum (isolate 3D7)) (UniProt Q8IBS5). Description: PfCDPK4 kinase inhibitors, biochemical, TCAMS library (AID 1159588; cut-off not given, nearly all actives have IC50 up to about 0.91 µM). The settings on record: recombinant PfCDPK4, Kinase-Glo ATP depletion luminescence.

Structures are written as SMILES. Values without a mark were called inactive. For part of these data: Measured potencies and affinities stand elsewhere. Calls of active or inactive are those of the source. Unless noted, how the calls were made is not given here.

Sequence of L-lactate dehydrogenase (Plasmodium falciparum (isolate CDC / Honduras)) (Q27743 whole entry, looked up): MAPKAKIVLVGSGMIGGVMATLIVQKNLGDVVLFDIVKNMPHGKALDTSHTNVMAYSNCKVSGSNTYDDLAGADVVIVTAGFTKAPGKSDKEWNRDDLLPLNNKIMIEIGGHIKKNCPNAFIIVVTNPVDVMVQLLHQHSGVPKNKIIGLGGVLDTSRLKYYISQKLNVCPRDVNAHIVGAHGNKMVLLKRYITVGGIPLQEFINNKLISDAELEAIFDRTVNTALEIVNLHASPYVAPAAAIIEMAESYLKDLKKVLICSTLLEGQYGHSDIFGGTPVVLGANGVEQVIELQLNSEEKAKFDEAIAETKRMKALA
Sequence of Calcium-dependent protein kinase 4 (Plasmodium falciparum (isolate 3D7)) (Q8IBS5 whole entry, looked up): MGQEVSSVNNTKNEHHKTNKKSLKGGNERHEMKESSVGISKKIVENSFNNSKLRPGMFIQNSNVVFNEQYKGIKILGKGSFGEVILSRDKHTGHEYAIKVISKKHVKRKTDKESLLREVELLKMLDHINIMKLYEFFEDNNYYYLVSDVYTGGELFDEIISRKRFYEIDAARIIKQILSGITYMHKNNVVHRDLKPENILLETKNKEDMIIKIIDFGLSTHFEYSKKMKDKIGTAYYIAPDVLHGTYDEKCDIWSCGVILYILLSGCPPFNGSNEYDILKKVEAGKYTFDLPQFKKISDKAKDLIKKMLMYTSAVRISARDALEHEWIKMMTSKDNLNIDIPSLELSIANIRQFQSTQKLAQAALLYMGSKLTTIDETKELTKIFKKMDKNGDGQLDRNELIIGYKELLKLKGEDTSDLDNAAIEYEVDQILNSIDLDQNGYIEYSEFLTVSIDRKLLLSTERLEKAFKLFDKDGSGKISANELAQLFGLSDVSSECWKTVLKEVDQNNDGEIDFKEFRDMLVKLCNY
Sequence of Plasmodium falciparum protein kinase 6 (PK6, PF3D7_1337100) (Q8IDW1 1-305): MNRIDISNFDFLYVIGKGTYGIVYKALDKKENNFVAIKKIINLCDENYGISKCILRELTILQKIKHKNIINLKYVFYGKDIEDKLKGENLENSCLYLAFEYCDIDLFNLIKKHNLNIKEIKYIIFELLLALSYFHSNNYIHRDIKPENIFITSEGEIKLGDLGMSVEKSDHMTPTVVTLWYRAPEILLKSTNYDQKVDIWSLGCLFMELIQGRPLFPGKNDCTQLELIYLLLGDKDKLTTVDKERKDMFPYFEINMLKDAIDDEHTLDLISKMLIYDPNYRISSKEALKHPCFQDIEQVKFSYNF
Sequence of Calcium-dependent protein kinase 1 (Plasmodium falciparum (isolate 3D7)) (P62344 whole entry, looked up): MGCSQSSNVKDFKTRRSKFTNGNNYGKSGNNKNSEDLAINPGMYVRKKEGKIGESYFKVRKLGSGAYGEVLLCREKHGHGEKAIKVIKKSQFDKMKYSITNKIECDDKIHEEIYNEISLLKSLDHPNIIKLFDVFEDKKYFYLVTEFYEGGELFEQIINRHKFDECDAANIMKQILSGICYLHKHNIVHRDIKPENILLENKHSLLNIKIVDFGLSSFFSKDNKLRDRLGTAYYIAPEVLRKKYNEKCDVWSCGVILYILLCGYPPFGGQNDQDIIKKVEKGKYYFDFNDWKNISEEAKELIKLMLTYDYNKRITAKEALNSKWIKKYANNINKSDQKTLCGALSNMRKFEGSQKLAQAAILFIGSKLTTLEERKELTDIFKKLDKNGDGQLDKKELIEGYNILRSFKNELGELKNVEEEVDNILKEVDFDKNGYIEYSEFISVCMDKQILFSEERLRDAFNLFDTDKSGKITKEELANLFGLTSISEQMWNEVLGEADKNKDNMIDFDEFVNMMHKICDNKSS
Sequence of Protein kinase 7 (PK7), Plasmodium falciparum 3D7 (PF3D7_0213400) (Q7YTF7 1-343): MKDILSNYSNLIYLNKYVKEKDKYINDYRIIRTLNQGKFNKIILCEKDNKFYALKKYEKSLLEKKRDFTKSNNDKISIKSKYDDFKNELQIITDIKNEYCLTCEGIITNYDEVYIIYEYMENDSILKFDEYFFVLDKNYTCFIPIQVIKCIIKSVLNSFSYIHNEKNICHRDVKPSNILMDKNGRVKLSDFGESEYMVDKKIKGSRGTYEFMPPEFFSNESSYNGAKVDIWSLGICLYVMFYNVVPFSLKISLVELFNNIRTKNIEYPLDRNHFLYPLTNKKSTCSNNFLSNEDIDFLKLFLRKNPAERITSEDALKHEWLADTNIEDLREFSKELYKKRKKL

Consider `Cc1cc(N(C)C)nc(Nc2ccc(NS(=O)(=O)c3ccccc3)cc2)n1`, for which the figures for the growth inhibition in assay [1] and in assay [4] were 11% and 92% (active), respectively. Besides, the figures for the inhibition in assay [2] and in assay [3] were -3% and -1%, respectively. Further, the result in assay [5], in assay [6], in assay [7] and in assay [8] was inactive.

`c1cc(CN2CCN(CCN3CCOCC3)CC2)cc(-c2csc(-c3nc4ccccc4[nH]3)c2)c1`: the figures for the growth inhibition in assay [1] and in assay [4] were 99% (active) and 100% (active), respectively. The inhibition in assay [2] is 27%; in assay [3], -8%. Besides, the outcome in assay [5], in assay [6], in assay [7] and in assay [8] was inactive.

Consider `COc1cc(Nc2ccnc3cc(-c4ccccn4)ccc23)cc(OC)c1OC`, for which the growth inhibition in assay [1] is 0%; in assay [4], 91% (active). Further, the inhibition in assay [2] was -9%; in assay [3], -1%. The result in assay [5], in assay [6], in assay [7] and in assay [8] was inactive.

For the compound `Cc1ccc(Nc2nc(NN=Cc3ccccc3[N+](=O)[O-])nc(Nc3ccc([N+](=O)[O-])cc3)n2)cc1C`, the growth inhibition was 81% (active) in assay [1] and 101% (active) in assay [4]. The inhibition is 4% in assay [2] and 5% in assay [3]. Besides, the result in assay [5], in assay [6], in assay [7] and in assay [8] was inactive.

For the compound `Nc1c2ccccc2nc2cc(C(F)(F)F)ccc12`, the growth inhibition was 49% in assay [1] and 101% (active) in assay [4]. Moreover, the inhibition in assay [2] is 8%; in assay [3] it was 1%. The outcome in assay [5], in assay [6], in assay [7] and in assay [8] was inactive.

On to `O=[N+]([O-])c1nc(Br)n(Cc2ccc(Cl)cc2)n1`, for which the figures for the growth inhibition in assay [1] and in assay [4] were 95% (active) and 96% (active), respectively. For the same compound, the results for the inhibition in assay [2] and in assay [3] were -3% and -1%, respectively. For the same compound, the outcome in assay [5], in assay [6], in assay [7] and in assay [8] was inactive.

Consider `O=C(Nc1ccc(OC2CCN(Cc3ccccc3)CC2)c(Cl)c1)c1cccs1`, for which the results for the growth inhibition in assay [1] and in assay [4] were 95% (active) and 96% (active), respectively. Further, the inhibition in assay [2] was 2%; in assay [3], 4%. The result in assay [5], in assay [6], in assay [7] and in assay [8] was inactive.

Turning to `Cc1[nH]c2c(NCc3ccc(F)cc3)nccc2c1C`, the growth inhibition in assay [1] was -3%; in assay [4], 83% (active). For the same compound, the inhibition was 63% (active) in assay [2] and -3% in assay [3]. Moreover, the result in assay [5], in assay [6], in assay [7] and in assay [8] was inactive.

For `COc1ccc(CCN2CCC(CN(C)Cc3cnn(-c4ccccc4)c3)CC2)cc1`, the results for the growth inhibition in assay [1] and in assay [4] were 5% and 90% (active), respectively. The values for the inhibition in assay [2] and in assay [3] were 25% and -1%, respectively. The result in assay [5], in assay [6], in assay [7] and in assay [8] was inactive.

As to `N#Cc1ccc(CCNc2nccc(-c3cccc(CN4CCNCC4)c3)n2)cc1`, the growth inhibition in assay [1] was -3%; in assay [4] it was 83% (active). Further, the inhibition in assay [2] is 5%; in assay [3], 3%. In addition, the result in assay [5], in assay [6], in assay [7] and in assay [8] was inactive.

As to `Cc1ccoc1C(=O)Nc1cccc(-c2cccc(-c3nc4ccc(C(F)(F)F)cc4[nH]3)c2)c1`, the growth inhibition is 37% in assay [1] and 98% (active) in assay [4]. The inhibition in assay [2] was 39%; in assay [3], -6%. Moreover, the result in assay [5], in assay [6], in assay [7] and in assay [8] was inactive.

Regarding `Nc1ncc(-c2ccsc2)c2ccc(-c3cnc[nH]3)cc12`, the growth inhibition was 70% (active) in assay [1] and 100% (active) in assay [4]. The values for the inhibition in assay [2] and in assay [3] were 31% and -7%, respectively. The result in assay [5], in assay [6], in assay [7] and in assay [8] was inactive.

On to `COc1ccc(NC(=O)Nc2ccc(-c3cccc(-c4nc5c(C)cccc5[nH]4)c3)cc2)cc1`, for which the growth inhibition was 75% (active) in assay [1] and 101% (active) in assay [4]. Also, the inhibition in assay [2] is 33%; in assay [3] it was 4%. Besides, the outcome in assay [5], in assay [6], in assay [7] and in assay [8] was inactive.

For the compound `Cc1cccc2[nH]c(-c3ccc(-c4cccc(CN5CCN(c6ccc(C#N)cn6)CC5)c4)s3)nc12`, the values for the growth inhibition in assay [1] and in assay [4] were 8% and 85% (active), respectively. In addition, the inhibition is 37% in assay [2] and 2% in assay [3]. Moreover, the outcome in assay [5], in assay [6], in assay [7] and in assay [8] was inactive.

Consider `COc1cccc(C2CCN(CCN3CCC(NC(=O)c4ccc(-c5ccc(Cl)cc5)cc4)CC3)CC2)c1`, for which the growth inhibition is 42% in assay [1] and 93% (active) in assay [4]. Also, the figures for the inhibition in assay [2] and in assay [3] were 31% and -12%, respectively. In addition, the outcome in assay [5], in assay [6], in assay [7] and in assay [8] was inactive.

Turning to `O=C(NCCCCN1CCC(c2ccc3ccccc3c2)CC1)c1ccc(NC(=O)c2ccc(Cl)cc2)cc1`, the growth inhibition was 93% (active) in assay [1] and 102% (active) in assay [4]. Besides, the values for the inhibition in assay [2] and in assay [3] were 24% and -4%, respectively. For the same compound, the outcome in assay [5], in assay [6], in assay [7] and in assay [8] was inactive.

In the case of `O=C(/C=C/c1ccc(Cl)c(Cl)c1)N1CCC(CN2CCC(Cc3cc4ccccc4[nH]3)CC2)CC1`, the growth inhibition in assay [1] is 56% (active); in assay [4], 96% (active). Also, the results for the inhibition in assay [2] and in assay [3] were 49% and -3%, respectively. Also, the result in assay [5], in assay [6], in assay [7] and in assay [8] was inactive.

For the compound `CN(CCCCNC(=O)/C=C/c1ccccc1)C1CC2(CCN(C(=O)OC(C)(C)C)CC2)c2ccccc21` (stereo not drawn), the growth inhibition was 51% (active) in assay [1] and 87% (active) in assay [4]. Moreover, the inhibition is 11% in assay [2] and 1% in assay [3]. Further, the outcome in assay [5], in assay [6], in assay [7] and in assay [8] was inactive.

Turning to `O=C1OC2(CN1CC1CCN(Cc3ccc(-n4ccnc4)cc3)C1)c1ccccc1-c1ccccc12` (stereo not drawn), the results for the growth inhibition in assay [1] and in assay [4] were -5% and 96% (active), respectively. For the same compound, the inhibition in assay [2] is 25%; in assay [3], -2%. Besides, the result in assay [5], in assay [6], in assay [7] and in assay [8] was inactive.

Turning to `CN(Cc1ccncc1)C(Cc1ccccc1)C1CCN(Cc2ccc(O)c(Cl)c2)CC1` (stereo not drawn), the growth inhibition in assay [1] is 97% (active); in assay [4], 96% (active). Further, the inhibition is 22% in assay [2] and -4% in assay [3]. For the same compound, the outcome in assay [5], in assay [6], in assay [7] and in assay [8] was inactive.

Consider `O=C(/C=C/c1ccc(Cl)c(Cl)c1)NCCCCCN1CCC(c2[nH]nc(-c3ccccc3)c2Br)CC1`, for which the growth inhibition is 23% in assay [1] and 95% (active) in assay [4]. Moreover, the inhibition in assay [2] was 100% (active); in assay [3], 1%. Besides, the outcome in assay [5], in assay [6], in assay [7] and in assay [8] was inactive.
